# Changes are numbered by the printed parent chain; changes in the protein carry UniProt numbers. Whole data set: some 16,000 sequences, median “ka relative to ugcaugu” near 0.096, cut for the highest 2% near 0.35. The sample as a whole holds a higher share of the highest values than the screen did.
# T1: RBFOX1 RRM RbFoxmut (Fox-RRM*) (Homo sapiens, UniProt Q9NWB1 109-208, R118D;E147R;N151S;E152T)
# T1 sequence: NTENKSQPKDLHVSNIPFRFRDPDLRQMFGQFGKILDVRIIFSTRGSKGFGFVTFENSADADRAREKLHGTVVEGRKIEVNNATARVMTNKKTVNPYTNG
# B1: CUCCGAA (DNA:RNA)
# RNA: GGGAGACCGGAAUUCAGAUUGUCCCUCCGAAUUAAAUCCCGUCGUAGCCACCA
# DNA 1: CAATCTGAATTCCGGTCTCCC
# DNA 2: TGGTGGCTACGACGGGATT
# B2: UGCUACC (DNA:RNA)
# RNA: B1 RNA with C25U, U26G, C28U, G29A, A30C, A31C
# DNA 1: CAATCTGAATTCCGGTCTCCC
# DNA 2: TGGTGGCTACGACGGGATT
# B3: AAAUGCG (DNA:RNA)
# RNA: B1 RNA with C25A, U26A, C27A, C28U, A30C, A31G
# DNA 1: CAATCTGAATTCCGGTCTCCC
# DNA 2: TGGTGGCTACGACGGGATT
# B4: UGACUUC (DNA:RNA)
# RNA: B1 RNA with C25U, U26G, C27A, G29U, A30U, A31C
# DNA 1: CAATCTGAATTCCGGTCTCCC
# DNA 2: TGGTGGCTACGACGGGATT
# B5: UCAUAAU (DNA:RNA)
# RNA: B1 RNA with C25U, U26C, C27A, C28U, G29A, A31U
# DNA 1: CAATCTGAATTCCGGTCTCCC
# DNA 2: TGGTGGCTACGACGGGATT
# B6: GUGCACC (DNA:RNA)
# RNA: B1 RNA with C25G, C27G, G29A, A30C, A31C
# DNA 1: CAATCTGAATTCCGGTCTCCC
# DNA 2: TGGTGGCTACGACGGGATT
# B7: GUGCACG (DNA:RNA)
# RNA: B1 RNA with C25G, C27G, G29A, A30C, A31G
# DNA 1: CAATCTGAATTCCGGTCTCCC
# DNA 2: TGGTGGCTACGACGGGATT
# B8: UUGCACG (DNA:RNA)
# RNA: B1 RNA with C25U, C27G, G29A, A30C, A31G
# DNA 1: CAATCTGAATTCCGGTCTCCC
# DNA 2: TGGTGGCTACGACGGGATT
# B9: AUCCACG (DNA:RNA)
# RNA: B1 RNA with C25A, G29A, A30C, A31G
# DNA 1: CAATCTGAATTCCGGTCTCCC
# DNA 2: TGGTGGCTACGACGGGATT
# B10: UUGCCCG (DNA:RNA)
# RNA: B1 RNA with C25U, C27G, G29C, A30C, A31G
# DNA 1: CAATCTGAATTCCGGTCTCCC
# DNA 2: TGGTGGCTACGACGGGATT
# B11: AUGCACC (DNA:RNA)
# RNA: B1 RNA with C25A, C27G, G29A, A30C, A31C
# DNA 1: CAATCTGAATTCCGGTCTCCC
# DNA 2: TGGTGGCTACGACGGGATT
# B12: AUGCACG (DNA:RNA)
# RNA: B1 RNA with C25A, C27G, G29A, A30C, A31G
# DNA 1: CAATCTGAATTCCGGTCTCCC
# DNA 2: TGGTGGCTACGACGGGATT
# B13: UUGCACC (DNA:RNA)
# RNA: B1 RNA with C25U, C27G, G29A, A30C, A31C
# DNA 1: CAATCTGAATTCCGGTCTCCC
# DNA 2: TGGTGGCTACGACGGGATT
# B14: ACGUGCG (DNA:RNA)
# RNA: B1 RNA with C25A, U26C, C27G, C28U, A30C, A31G
# DNA 1: CAATCTGAATTCCGGTCTCCC
# DNA 2: TGGTGGCTACGACGGGATT
# B15: GUGUCUU (DNA:RNA)
# RNA: B1 RNA with C25G, C27G, C28U, G29C, A30U, A31U
# DNA 1: CAATCTGAATTCCGGTCTCCC
# DNA 2: TGGTGGCTACGACGGGATT
# B16: UGAUGGG (DNA:RNA)
# RNA: B1 RNA with C25U, U26G, C27A, C28U, A30G, A31G
# DNA 1: CAATCTGAATTCCGGTCTCCC
# DNA 2: TGGTGGCTACGACGGGATT
# B17: GGUGGAC (DNA:RNA)
# RNA: B1 RNA with C25G, U26G, C27U, C28G, A31C
# DNA 1: CAATCTGAATTCCGGTCTCCC
# DNA 2: TGGTGGCTACGACGGGATT
# B18: CGCAACA (DNA:RNA)
# RNA: B1 RNA with U26G, C28A, G29A, A30C
# DNA 1: CAATCTGAATTCCGGTCTCCC
# DNA 2: TGGTGGCTACGACGGGATT
# B19: GCACAGC (DNA:RNA)
# RNA: B1 RNA with C25G, U26C, C27A, G29A, A30G, A31C
# DNA 1: CAATCTGAATTCCGGTCTCCC
# DNA 2: TGGTGGCTACGACGGGATT
# B20: GCGAUGU (DNA:RNA)
# RNA: GGGAGACCGGAAUUCAGAUUGUCCGCGAUGUUUAAAUCCCGUCGUAGCCACCA
# DNA 1: CAATCTGAATTCCGGTCTCCC
# DNA 2: TGGTGGCTACGACGGGATT
# B21: CUCAAAA (DNA:RNA)
# RNA: B1 RNA with C28A, G29A
# DNA 1: CAATCTGAATTCCGGTCTCCC
# DNA 2: TGGTGGCTACGACGGGATT
# B22: UUGUACG (DNA:RNA)
# RNA: B1 RNA with C25U, C27G, C28U, G29A, A30C, A31G
# DNA 1: CAATCTGAATTCCGGTCTCCC
# DNA 2: TGGTGGCTACGACGGGATT
# B23: UUGUUGU (DNA:RNA)
# RNA: B20 RNA with G25U, C26U, A28U
# DNA 1: CAATCTGAATTCCGGTCTCCC
# DNA 2: TGGTGGCTACGACGGGATT
# B24: UCGUUUG (DNA:RNA)
# RNA: B20 RNA with G25U, A28U, G30U, U31G
# DNA 1: CAATCTGAATTCCGGTCTCCC
# DNA 2: TGGTGGCTACGACGGGATT
# B25: UUGUUUG (DNA:RNA)
# RNA: B20 RNA with G25U, C26U, A28U, G30U, U31G
# DNA 1: CAATCTGAATTCCGGTCTCCC
# DNA 2: TGGTGGCTACGACGGGATT
# B26: UCGUCGU (DNA:RNA)
# RNA: B20 RNA with G25U, A28U, U29C
# DNA 1: CAATCTGAATTCCGGTCTCCC
# DNA 2: TGGTGGCTACGACGGGATT
# B27: UCGUUUU (DNA:RNA)
# RNA: B20 RNA with G25U, A28U, G30U
# DNA 1: CAATCTGAATTCCGGTCTCCC
# DNA 2: TGGTGGCTACGACGGGATT
# B28: GUGUACG (DNA:RNA)
# RNA: B20 RNA with C26U, A28U, U29A, G30C, U31G
# DNA 1: CAATCTGAATTCCGGTCTCCC
# DNA 2: TGGTGGCTACGACGGGATT
# B29: GUCCGUG (DNA:RNA)
# RNA: B1 RNA with C25G, A30U, A31G
# DNA 1: CAATCTGAATTCCGGTCTCCC
# DNA 2: TGGTGGCTACGACGGGATT
# B30: GUGUCCC (DNA:RNA)
# RNA: B20 RNA with C26U, A28U, U29C, G30C, U31C
# DNA 1: CAATCTGAATTCCGGTCTCCC
# DNA 2: TGGTGGCTACGACGGGATT
# B31: GUGUGUG (DNA:RNA)
# RNA: B1 RNA with C25G, C27G, C28U, A30U, A31G
# DNA 1: CAATCTGAATTCCGGTCTCCC
# DNA 2: TGGTGGCTACGACGGGATT
# B32: GUACGUG (DNA:RNA)
# RNA: B1 RNA with C25G, C27A, A30U, A31G
# DNA 1: CAATCTGAATTCCGGTCTCCC
# DNA 2: TGGTGGCTACGACGGGATT
# B33: UUGUCGU (DNA:RNA)
# RNA: B20 RNA with G25U, C26U, A28U, U29C
# DNA 1: CAATCTGAATTCCGGTCTCCC
# DNA 2: TGGTGGCTACGACGGGATT
# Biological target: T1, RBFOX1 RRM RbFoxmut (Fox-RRM*)
# Test: EMSA; HiTS-Eq, 1 nM pool, 10 min; buffer printed only for the single-RNA assays: 10 mM Tris pH 7.5, 150 mM NaCl, 3.4 mM EDTA, 0.001% NP-40, 30 C
# Settings: tags: His6 N-terminal (pET28a); label: 5' 32P
# In short: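 Relative association constants, normalised to the cognate motif, were derived by comparing read counts of each RNA species with those of the control reaction. The RNA sequenced was the free fraction, separated by 8% native PAGE after a 10 min equilibration in 50 µL of 1 nM 5′-radiolabelled RNA (7 randomized nucleotides) with increasing concentrations of purified wild-type or mutant RbFox RRM.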
row,Binder,binding signal
1,B1,0.104 KA relative to UGCAUGU
2,B2,0.147 KA relative to UGCAUGU
3,B3,0.104 KA relative to UGCAUGU
4,B4,0.0822 KA relative to UGCAUGU
5,B5,0.103 KA relative to UGCAUGU
6,B6,0.167 KA relative to UGCAUGU
7,B7,0.66 KA relative to UGCAUGU
8,B8,0.612 KA relative to UGCAUGU
9,B9,0.135 KA relative to UGCAUGU
10,B10,0.178 KA relative to UGCAUGU
11,B11,0.132 KA relative to UGCAUGU
12,B12,0.551 KA relative to UGCAUGU
13,B13,0.181 KA relative to UGCAUGU
14,B14,0.182 KA relative to UGCAUGU
15,B15,0.101 KA relative to UGCAUGU
16,B16,0.0449 KA relative to UGCAUGU
17,B17,0.0584 KA relative to UGCAUGU

row,Binder,binding signal
1,B18,0.102 KA relative to UGCAUGU
2,B19,0.0832 KA relative to UGCAUGU
3,B20,0.151 KA relative to UGCAUGU
4,B21,0.0819 KA relative to UGCAUGU
5,B22,0.261 KA relative to UGCAUGU
6,B23,0.21 KA relative to UGCAUGU
7,B24,0.396 KA relative to UGCAUGU
8,B25,0.709 KA relative to UGCAUGU
9,B26,0.109 KA relative to UGCAUGU
10,B27,0.0973 KA relative to UGCAUGU
11,B28,0.441 KA relative to UGCAUGU
12,B29,0.146 KA relative to UGCAUGU
13,B30,0.101 KA relative to UGCAUGU
14,B31,0.532 KA relative to UGCAUGU
15,B32,0.188 KA relative to UGCAUGU
16,B33,0.132 KA relative to UGCAUGU

# Source: PMC9911399, “Two distinct binding modes provide the RNA-binding protein RbFox with extraordinary sequence specificity”
